Among all 57,000 sequences or so, about 4,300 (7.5%) were called active. Rule as the data show it: active = GI50 up to about 1.1 µM and inactive = higher. A selection follows. Results with a measured potency or affinity are listed apart.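 Where inhibition never reached the appropriate level, the endpoint shown equals the highest concentration tested. Otherwise, values were interpolated linearly from a five-concentration, 48-hour dose response in 96-well plates. GI50 is the concentration that inhibits growth by half.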
system: HT-29; assay: NCI tumour cell line growth inhibition, 48 h

Compared with “cis-Bis[[(trimethylsilyl)methyl]amino]tetrachloroplatinum(IV), CHEMBL2146191”, “[Bis(aminomethyl)pentamethylenesilane]tetrachloropaltinum(IV), CHEMBL2146204” is 2.6-fold lower in GI50: 4.11 µM for the first, 1.57 µM for the second.

First: [Bis(aminomethyl)tetramethylenesilane]tetrachloropaltinum(IV), CHEMBL2146189
Second: [Bis(aminomethyl)pentamethylenesilane]dichloropaltinum(II), CHEMBL2146202
The GI50 of the first is 1.5-fold higher: 4.9 µM for the first, 3.19 µM for the second.

Going from CISPLATIN, CHEMBL11359 to “[Bis(aminomethyl)dimethylsilane]dichloroplatinum (II), CHEMBL2146201”, the GI50 rises from 7.93 µM to 18.1 µM (2.3-fold).

Compared with “[Bis(aminomethyl)dimethylsilane]tetrachloroplatinum(IV), CHEMBL2146190”, “[Bis(aminomethyl)ethylmethylsilane]tetrachloroplatinum(IV), CHEMBL2146192” is 3.4-fold lower in GI50: 5.28 µM for the first, 1.57 µM for the second.

Going from “mu-(1,7-nanodiamine-N,N')bis-(cis-aminedichloroplatimum (II)), CHEMBL2146215” to “[Bis(aminomethyl)tetramethylenesilane]dichloropaltinum(II), CHEMBL2146205”, the GI50 falls from 42.7 µM to 16.2 µM (2.6-fold).

For “[Bis(aminomethyl)diethylsilane]tetrachloroplatinum(IV), CHEMBL2146203”, the GI50 was 2.06 µM.

Source: ChEMBL document CHEMBL1201862, “PubChem BioAssay data set” (2004)
